# NCOA2 inhibitor: human SRC2 (NCOA2) inhibition; Q15596; HEK293 GAL4-SRC2 luciferase reporter, luminescence; inhibition, % at 9 µM; actives 0.17% (n = 370,000);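 active means inhibition above the mean inhibition of all tested compounds plus 3 SD, set per campaign, cut at about 52% in these data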;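 further: 0% = DMSO treated cells and 100% = cells given Gossypol at 36 µM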
# NR2F2 inh: blocks human COUP-TFII nuclear receptor | HEK293T NGFI-A luciferase reporter, luminescence | inhibition, % at 8.6 µM | actives 0.7% (n = 370,000);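 active means inhibition above a per-plate cutoff, mean inhibition of test wells between control levels plus 3 SD, cut at about 38% in these data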;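 further: cells cotransfected with COUP-TFII expression vector driving the NGFI-A reporter; 0% = median of COUP-TF2 test wells and 100% = reporter-only cells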
# Target sequence (P24468 whole entry, looked up): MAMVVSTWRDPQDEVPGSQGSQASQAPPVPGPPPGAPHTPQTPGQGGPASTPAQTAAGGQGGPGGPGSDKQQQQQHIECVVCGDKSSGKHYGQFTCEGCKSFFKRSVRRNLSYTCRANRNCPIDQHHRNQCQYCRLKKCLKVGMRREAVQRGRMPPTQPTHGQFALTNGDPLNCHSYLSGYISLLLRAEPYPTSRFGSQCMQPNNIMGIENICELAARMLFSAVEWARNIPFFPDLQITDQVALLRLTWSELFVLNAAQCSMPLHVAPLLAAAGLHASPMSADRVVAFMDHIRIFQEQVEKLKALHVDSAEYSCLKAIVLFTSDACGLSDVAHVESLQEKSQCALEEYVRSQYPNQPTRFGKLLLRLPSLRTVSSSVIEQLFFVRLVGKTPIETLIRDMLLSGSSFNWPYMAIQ
# NCOA3 inh: inhibits human SRC3 coactivator; Q9Y6Q9; HEK293 GAL4-SRC3 luciferase reporter, luminescence; inhibition, % at 3.6 µM; actives 0.17% (n = 360,000); AID 588352;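 active means inhibition above a per-campaign cutoff, the mean of all compounds plus 3 SD, cut at about 60% in these data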;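 further: 0% = DMSO-treated cells and 100% = gossypol-treated cells at 36 µM; higher means less SRC3-driven luciferase light from the GAL4 reporter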
# LRH-1 inv ag: suppresses constitutive activity of human LRH-1; inhibition, % at 3.6 µM; actives 0.13% (n = 360,000); O00482; HEK293T StAR-luciferase reporter, LRH-1 transfected, 24 h;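 active means inhibition above the mean inhibition of all tested compounds plus 3 SD, cut at about 73% in these data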;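 further: 0% = DMSO wells and 100% = reporter-only cells lacking LRH-1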
# NCOA1 inh: inhibits human SRC1 coactivator; HEK293 GAL4-SRC1 luciferase reporter, luminescence; inhibition, % at 3.6 µM; actives 0.12% (n = 360,000); AID 588354;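 active means inhibition above the campaign mean plus 3 SD, with each screening campaign given its own cutoff, cut at about 60% in these data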;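 further: 0% = DMSO treated cells and 100% = gossypol at 36 µM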
# GalR3 antagonist: human GalR3 antagonism | O60755 | HEK293 GalR3-CNG cAMP membrane potential fluorescence; galR3 body fused to GalR1 C-terminus | inhibition, % at 3 µM | actives 0.44% (n = 360,000);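 active means inhibition above the screen-wide average plus 3 SD, cut at about 13% in these data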;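 further: forskolin and galanin both at EC90 stimulate the cells; cAMP rise reported by CNG channel membrane potential dye signal; 0% = forskolin plus galanin with DMSO and 100% = forskolin alone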
# Target sequence (O60755 1-299 limits assumed): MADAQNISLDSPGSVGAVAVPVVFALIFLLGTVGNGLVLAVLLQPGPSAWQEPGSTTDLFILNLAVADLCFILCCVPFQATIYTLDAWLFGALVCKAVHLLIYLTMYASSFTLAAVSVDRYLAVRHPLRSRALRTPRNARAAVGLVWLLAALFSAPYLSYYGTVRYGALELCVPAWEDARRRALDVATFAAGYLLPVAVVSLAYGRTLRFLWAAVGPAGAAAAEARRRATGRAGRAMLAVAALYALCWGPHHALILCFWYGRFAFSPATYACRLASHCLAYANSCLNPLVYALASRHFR
# VP16 Luc counter: inhibits VP16 reporter, flagging COUP-TFII antagonist hits. shares compounds with NR2F2 inh. HEK293 Gal4-VP16 luciferase reporter, luminescence. inhibition, % at 8.5 µM. actives 25% (n = 2,500); in the data active means inhibition above about 13%
# COUP-TFII conf: COUP-TFII (NR2F2) inhibition, confirmation assay | shares compounds with NR2F2 inh | HEK293 NGFI-A luciferase reporter, luminescence | inhibition, % at 8.5 µM | actives 45% (n = 2,500) | AID 687008;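 active means mean inhibition over three repeats above a set limit taken from the earlier primary screen, cut at about 38% in these data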;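 further: 100% = cells given the luciferase reporter alone without the COUP-TF2 vector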
# Numbers without * were called inactive; nt = not tested or not shown. Most compounds without a hit are left out; they make up all but 1.1% or so of the library.
SMILES,NCOA2 inhibitor,NR2F2 inh,NCOA3 inh,LRH-1 inv ag,NCOA1 inh,GalR3 antagonist,VP16 Luc counter,COUP-TFII conf
COc1cccc(C(=O)N2N=C(c3cccc(OC)c3)CC2(O)C(F)(F)F)c1 (stereo not drawn),-12.7,16.4,4.7,13.8,-1.9,-1.5,nt,nt
Nc1ccc(-c2cc3ccccc3c(=O)o2)cc1,73.5*,73.3*,26.0,-19.7,18.8,-3.5,42.0*,33.5
COC(=O)C1=C(C)N(Cc2cccc(C(F)(F)F)c2)C(=NCc2ccc(C(F)(F)F)cc2)NC1c1cccc(C(F)(F)F)c1 (stereo not drawn),-22.8,-6.4,nt,nt,nt,0.3,nt,nt
Cc1ccc(/C=C2\SC(=S)N(CCCC(=O)NC3CCCC3)C2=O)cc1,88.7*,42.1*,57.0,34.0,58.7,1.3,12.2,21.1
Cc1nnsc1C(=O)NC1CCCc2c1cnn2-c1ccccc1F (stereo not drawn),15.2,44.5*,-16.3,40.8,2.0,2.8,-0.4,44.7*
Cc1ccc(-c2csc(=Nc3cccnc3)n2CCCn2ccnc2)cc1C,62.4*,55.2*,56.0,15.7,62.8*,5.5,18.3*,44.8*
Clc1ccc(N=NN2CCOCC2)cc1,-0.5,-0.4,11.3,-11.6,0.8,-4.4,nt,nt
FC(F)(F)c1cccc(NC(=S)N(CCCN2CCCC2)Cc2cccn2Cc2ccc(Cl)cc2)c1,1.5,38.5*,37.8,12.5,1.3,-3.6,-2.2,1.1
CCOC(=O)[C@]12CCCC3=C1N(CCC3)C(=O)[C@@H](CC(=O)NCc1ccc(OC)c(OC)c1)C2,-2.9,5.0,nt,nt,nt,nt,nt,nt
COc1ccc(Cn2cc(CN3[C@H](Cc4ccccc4)COc4cc(Br)ccc4S3(=O)=O)nn2)cc1,-5.0,-9.2,nt,nt,nt,nt,nt,nt
CCN=C1NN=C(c2cc(C)n(CCc3ccccc3)c2C)CS1,-25.2,3.8,-25.3,-1.4,-10.6,2.8,nt,nt
O=C(NC(=O)c1c(Cl)cccc1Cl)Nc1ccc(Oc2cccnc2)nc1,-12.1,1.4,22.3,1.1,3.8,-0.8,nt,nt
CC(=O)Nc1ccc(NC(=O)c2ccc(CN3CCc4ccccc4C3)cc2)cc1,-4.1,2.2,-7.0,-4.8,-25.2,-9.8,nt,nt
O=C(NCc1ccccc1)c1cc(C2CCCN(C(=O)C3CCCCC3)C2)on1 (stereo not drawn),4.0,101.4*,-6.2,-3.4,-21.2,-3.8,-15.7,-16.2
CC(C)(C)c1ccc(/C=N/Nc2ccc(C(=O)O)cc2)cc1,26.4,70.2*,64.1*,57.4,48.5,-4.4,-21.6,69.5*
CC(=O)c1ccc(OCC(=O)Nc2cccc(S(=O)(=O)N3CCCC3)c2)cc1,20.5,42.8*,29.6,9.6,3.6,-7.5,-8.5,12.7
COCCCN1C(=O)c2[nH]nc(-c3cc(C)cc(C)c3O)c2C1c1ccc(O)c(OC)c1 (stereo not drawn),-8.5,-12.5,-13.3,11.4,-3.3,2.0,nt,nt
Cc1ccc(C2=CC(=O)CC(C)(C)C2=O)cc1,3.9,-9.5,nt,nt,nt,0.1,nt,nt
COc1cccc(CN(C)C(=O)c2cccc(S(=O)(=O)N3CCN(c4ccccc4)CC3)c2)c1OC,-1.0,52.4*,32.0,3.0,3.9,-0.6,-0.7,21.4
O=C(NCCc1cn2ccccc2n1)c1cc(COc2ccc3ncccc3c2)on1,2.0,64.2*,32.6,16.6,15.1,-1.6,-3.1,83.0*
O=C1c2ccccc2S(=O)(=O)N1Cc1nc2ccccc2s1,51.5,41.9*,18.5,8.8,15.9,-3.7,-6.1,28.7
CC(C)Cc1ccc(C(C)C(=O)Nc2cccnc2)cc1 (stereo not drawn),14.3,46.1*,15.7,25.8,10.4,-11.9,2.5,41.4*
COc1ccc(-c2nc(-c3ccccn3)no2)cc1,74.8*,83.3*,68.8*,22.8,53.9,-4.9,60.4*,81.2*
O=C(NCCCn1ccnc1)c1ccc(S(=O)(=O)N2CCCCCC2)cc1,-0.4,8.4,-0.1,1.0,-5.0,3.7,nt,nt
Cc1onc(-c2ccccc2)c1C(=O)NNC(=O)c1ccccc1Br,-15.8,12.0,7.2,10.0,8.5,-6.8,nt,nt
SMILES,NCOA2 inhibitor,NR2F2 inh,NCOA3 inh,LRH-1 inv ag,NCOA1 inh,GalR3 antagonist,VP16 Luc counter,COUP-TFII conf
Cn1c(=O)cc(OCCCC(=O)Nc2cc(C(F)(F)F)ccn2)c2ccccc21,nt,71.1*,nt,nt,nt,nt,15.8*,27.8
O=C(NC1CCCCC1)C(c1cccc2ccccc12)n1c(=O)c(-c2ccco2)nc2ccccc21 (stereo not drawn),-8.2,0.7,nt,16.8,nt,-3.2,nt,nt
COc1ccc([C@H]2CC(=O)C=C(c3cc(Cl)ccc3C)C2)cc1,-7.3,-16.7,3.6,-3.2,-8.4,-6.3,nt,nt
COc1ccc(CN2CCN(C(=O)c3ccc(S(=O)(=O)N4CCCCCC4)cc3)CC2)cc1F,-36.6,52.6*,19.6,28.3,12.7,-0.8,-4.8,31.8
COC(=O)C[C@H]1CC[C@@H]2[C@@H](COc3ccc(NC(=O)Nc4cccc(C)c4)cc3C(=O)N2C)O1,1.3,-3.0,nt,nt,nt,nt,nt,nt
COCCn1c(C)cc(C(=O)COC(=O)c2cccnc2SC)c1C,-60.9,-23.3,-58.7,-75.3,-73.0,-4.3,nt,nt
Cc1ccc(-c2csc3ncnc(NCCN4CCOCC4)c23)cc1,28.3,38.0*,30.0,-2.6,23.6,-4.7,9.5,24.3
CCC(=O)N1CCN(c2ccc(NC(=O)c3cc4ccccc4o3)cc2Cl)CC1,24.8,44.1*,24.6,9.9,21.7,-3.0,-16.0,35.9
Cc1ccc(C(=O)N/N=C\c2ccc([N+](=O)[O-])s2)cn1,27.4,39.8*,18.9,37.8,5.7,-1.0,30.8*,20.2
COc1ccc(NC(=O)CN(C)C(=O)c2cccc(S(=O)(=O)N3CCN(c4ccc(F)cc4)CC3)c2)cc1,23.9,45.9*,16.9,14.0,-4.1,-10.5,-1.9,17.2
c1cc(-c2cnc3cccnn23)c2cccnc2c1,65.9*,45.5*,58.0,24.8,63.2*,-1.0,4.1,25.7
CC1Cc2cc(-c3csc(NC(=O)Cc4ccccc4)n3)ccc2N1S(C)(=O)=O (stereo not drawn),14.9,74.9*,46.3,36.9,15.1,-9.1,-10.9,48.7*
